Among the data in PubChem BioAssay AID504379 (National Center for Advancing Translational Sciences (NCATS), 2011) are outcome and IC50 values, retold here.

Active and inactive are the calls of the source. How the calls were made is not given here.

For this experiment, the target named is Thyrotropin receptor (Homo sapiens) (UniProt P16473). As to the kind of experiment: Concentration-response assay for inverse agonists of the thyroid stimulating hormone receptor: ELISA activity detection. The following applies: HEK293-TSHR basal cAMP, ELISA chemiluminescence, 1 h. An excerpt: TSH is an alpha/beta heterodimeric glycoprotein hormone secreted from the anterior pituitary gland which belongs to the glycoprotein hormone family. The actions of TSH are mediated by a seven-transmembrane receptor, which upon TSH binding couples preferentially to the G-alpha (s) protein (Gs), resulting in activation of adenylate cyclase and increase in cyclic adenosine 3', 5' monophosphate (cAMP). The TSH receptor (THSR) is mainly expressed in thyroid follicular cells and regulates their growth and function. This cell based assay was conducted on a TSHR transfected HEK 293 cell line, measuring cAMP stimulation using antibody-based Homogeneous Time Resolved Fluorescence (HTRF). Our goal is to identify small molecules that will inhibit (antagonize) the thyroid-stimulating hormone receptor (TSHR), a member of the 7 transmembrane-spanning receptor (7TMR) family of cell surface receptors. TSHR-mediated hyperthyroidism is important in thyroid pathology. The development of small molecule antagonists of TSHR may lead to therapeutic approaches for TSHR-mediated hyperthyroidism caused by constitutively activating mutations or stimulating auto-antibodies associated with Graves' disease. Graves' disease is the leading cause of hyperthyroidism and is caused by autoantibodies that stimulate TSHR (TsAbs) causing thyroid growth and unregulated overproduction of thyroid hormones and existing treatments have liabilities (agranulocytosis). In addition, TSHRs are known to be expressed in multiple extrathyroidal tissues including bone, brain, kidney, testis, fat and cells of the immune system but the role of the TSHR in these tissues is not clear. Therefore, TSHR antagonists/inverse agonists could be used as probes of extrathyroidal TSHR function. Finally, TSHR inverse agonists, which are a subclass of antagonists that inhibit agonist-independent (or basal or constitutive) TSHR signaling, could be used to inhibit TSH-independent signaling in patients with recurrent or metastatic thyroid cancer who are receiving thyroid hormone to suppress TSH. A confirmatory assay of TSHR inverse agonists was conducted on a HEK 293 cell line stably expressing the TSHR, using an ELISA based cAMP competition assay using cAMP-Screen Direct System (Applied Biosystems, Foster City, CA) to measure cAMP stimulation.
Chain of Thyrotropin receptor (Homo sapiens) (P16473 whole entry, looked up): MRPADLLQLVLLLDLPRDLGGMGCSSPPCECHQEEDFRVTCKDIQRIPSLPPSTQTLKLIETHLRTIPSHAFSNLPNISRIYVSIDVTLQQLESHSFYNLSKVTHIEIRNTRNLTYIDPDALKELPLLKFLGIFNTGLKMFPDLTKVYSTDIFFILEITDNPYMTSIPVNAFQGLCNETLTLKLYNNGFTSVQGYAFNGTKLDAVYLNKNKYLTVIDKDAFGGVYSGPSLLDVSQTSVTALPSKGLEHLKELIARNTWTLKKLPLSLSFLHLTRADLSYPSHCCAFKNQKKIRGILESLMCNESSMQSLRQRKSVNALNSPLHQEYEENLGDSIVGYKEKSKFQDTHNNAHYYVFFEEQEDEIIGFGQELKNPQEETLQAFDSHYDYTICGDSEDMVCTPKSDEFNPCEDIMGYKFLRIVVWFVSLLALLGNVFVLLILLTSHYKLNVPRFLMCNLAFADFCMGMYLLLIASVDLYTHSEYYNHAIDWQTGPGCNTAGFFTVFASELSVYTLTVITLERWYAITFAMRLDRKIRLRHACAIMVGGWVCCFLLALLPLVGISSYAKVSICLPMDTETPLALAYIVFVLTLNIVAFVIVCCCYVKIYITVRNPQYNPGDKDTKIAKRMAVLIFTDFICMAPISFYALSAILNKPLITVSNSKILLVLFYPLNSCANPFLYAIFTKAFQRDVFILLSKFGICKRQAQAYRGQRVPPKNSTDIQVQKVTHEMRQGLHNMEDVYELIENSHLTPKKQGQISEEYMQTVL
Transiently transfected HEK-EM 293 cells or cells stably expressing TSHRs were seeded into 96-well plates at a density of 7 x10^4 cells per well in DMEM containing 10% FBS. Cells were cultured for 24 h before incubation for 20 min in HBSS/10 mM HEPES (pH 7.4). To determine basal cAMP production, cells were incubated for 1 h at 37 C in a humidified incubator in HBSS/HEPES containing 1mM IBMX (Sigma Chemical Co., St. Louis, MO) in the presence or absence of compound. The levels of cAMP in cells incubated in HBSS/HEPES without IBMX were subtracted in all experiments. After aspiration of the incubation medium, cells were lysed using lysis buffer of the cAMP-Screen Direct system (Applied Biosystems, Foster City, CA). The cAMP content of the cell lysate was determined using the method described in the manufacturer's protocol. The chemiluminescence signal was measured in a VICTOR3 V 1420 multilabel counter (PerkinElmer, Norwalk, CT). The potency (IC50) of the ligands were obtained from dose-response curves by data analysis with GraphPad Prism 4 for Windows.
For orientation: An ELISA detects its analyte on a solid surface through an enzyme-linked reagent.
With `COc1ccc(C2Nc3ccccc3C(=O)N2Cc2ccccc2)cc1COc1c(C)cccc1C` (stereo unspecified), the outcome was inactive.

For the compound `COc1ccc(C2Nc3ccccc3C(=O)N2Cc2ccccn2)cc1COc1c(C)cccc1C` (stereo unspecified), the outcome was inactive.

Take `COc1ccc(C2Nc3ccccc3C(=O)N2Cc2ccco2)cc1COc1c(C)cc(NC(C)=O)cc1C` (stereo unspecified): the IC50 is 6 µM (active).

With `CCc1cccc(CC)c1OCc1cc(C2Nc3ccccc3C(=O)N2Cc2ccco2)ccc1OC` (stereo unspecified), the concentration for half-maximal inhibition (IC50) is 11 µM (active).

With `COc1ccc(C2Nc3ccccc3C(=O)N2Cc2ccco2)cc1CSc1c(C)cccc1C` (stereo unspecified), the compound was classed as inactive.

Turning to `COc1ccc(C2Nc3cccc(O)c3C(=O)N2Cc2ccco2)cc1COc1c(C)cc(NC(C)=O)cc1C` (stereo unspecified), the result was inactive.

`Cc1cccc(C)c1OCc1cccc(C2Nc3ccccc3C(=O)N2Cc2ccco2)c1` (stereo unspecified): the IC50 is 5 µM (active).

Regarding `COc1ccc(C2Nc3ccccc3C(=O)N2Cc2cccs2)cc1COc1c(C)cccc1C` (stereo unspecified), the call was inactive.

Take `COc1ccc(C2Nc3ccccc3C(=O)N2Cc2ccc(C)o2)cc1COc1c(C)cccc1C` (stereo unspecified): the compound was classed as inactive.

As for `COc1ccc(C2Nc3ccccc3C(=O)N2Cc2ccco2)cc1COc1ccccc1C` (stereo unspecified), the compound was classed as inactive.

For `COc1ccc(C2Nc3ccccc3C(=O)N2Cc2cccnc2)cc1COc1c(C)cccc1C` (stereo unspecified), the half-inhibitory concentration (IC50) is 7 µM (active).

The term IC50 denotes the concentration needed to halve the response being measured.
